Entries with a potency or affinity are not part of this list. The source made the active and inactive calls. No cut-off is given here; in the data, nearly all actives have IC50 up to about 0.98 µM.
molecular target: Calcium-dependent protein kinase 1 (Plasmodium falciparum (isolate 3D7)) (UniProt P62344); assay: PfCDPK1 kinase inhibitors, biochemical, TCAMS library (AID 1159585); conditions: recombinant PfCDPK1, Kinase-Glo ATP depletion luminescence;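 note: inhibitors leave more ATP so luminescence rises with inhibition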
Sequence (P62344 whole entry, looked up): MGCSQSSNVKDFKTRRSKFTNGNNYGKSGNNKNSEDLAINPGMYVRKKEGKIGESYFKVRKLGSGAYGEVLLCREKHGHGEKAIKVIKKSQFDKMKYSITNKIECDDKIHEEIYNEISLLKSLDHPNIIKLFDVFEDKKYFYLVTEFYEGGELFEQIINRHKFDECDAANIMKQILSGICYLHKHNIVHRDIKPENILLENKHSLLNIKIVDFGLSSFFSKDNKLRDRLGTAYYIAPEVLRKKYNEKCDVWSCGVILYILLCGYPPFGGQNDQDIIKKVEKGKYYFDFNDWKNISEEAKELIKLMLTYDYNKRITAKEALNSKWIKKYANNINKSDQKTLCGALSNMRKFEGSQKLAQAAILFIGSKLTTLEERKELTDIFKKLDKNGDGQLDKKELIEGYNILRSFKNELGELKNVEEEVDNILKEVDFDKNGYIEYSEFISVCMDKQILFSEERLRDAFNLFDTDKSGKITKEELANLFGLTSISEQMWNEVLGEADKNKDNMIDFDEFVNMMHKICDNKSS

Question: For `O=C(/C=C/c1ccc(Cl)c(Cl)c1)NCCCCCN1CCC(NC(=O)Nc2ccc(Cl)c(C(F)(F)F)c2)CC1`, which outcome is on record?
Answer: inactive

Question: `Cc1cc(CNCCCCCNCc2ccc(Cl)cc2)ccc1O` was tested. Which outcome did it give?
Answer: inactive

Question: With `O=C(Nc1ccc(F)cc1)NC1CCN(c2ccnc3cc(Cl)ccc23)CC1` as the compound, how does the outcome read?
Answer: inactive

Question: How did the outcome turn out when `COc1cc(OC)c(NC(=O)C2c3ccccc3C(=O)N(C)C2c2cccs2)cc1Cl` (centres undefined) was run?
Answer: inactive

Question: How did the outcome turn out when `Cc1[nH]cc(Br)c(=O)c1-c1ccc(Oc2ccccc2)cc1` was run?
Answer: inactive

Question: With `COc1ccc2nccc([C@@H](O)CN3CCC(NCc4ccc5c(c4)NC(=O)C(C)(C)O5)CC3)c2c1` as the compound, how does the outcome read?
Answer: inactive

Question: With `CCCN1CCN(c2cc(S(=O)(=O)Nc3ccc(C(=O)NCc4cccc(C(F)(F)F)c4)cc3)ccc2OC)CC1` as the compound, how does the outcome read?
Answer: inactive

Question: For `CC(C)CNCc1cccc(-c2cccc(CN(CCCN3CCN(C)CC3)C(=O)Nc3ccccc3)c2)c1`, which outcome is on record?
Answer: inactive

Question: Which outcome does the source give for `C=CCOC(=O)N1CCC(CNCc2cccc(-c3ccc(-c4nc5c(C)cccc5[nH]4)s3)c2)C1` (centres undefined) here?
Answer: inactive

Question: With `Cc1nc2ccc3ccc(CNc4ccc5c(c4)CN([C@H](CCC(=O)O)C(=O)O)C5=O)cc3c2c(=O)[nH]1` as the compound, how does the outcome read?
Answer: inactive

Question: With `O=C(CN(c1cccc(C(F)(F)F)c1)S(=O)(=O)c1ccc(Cl)cc1)NCCC(c1ccccc1)c1ccccc1` as the compound, how does the outcome read?
Answer: inactive

Question: `CCOc1ccc(-c2nc(NC(=O)COc3ccc(OC)cc3)sc2C)cc1` was tested. Which outcome did it give?
Answer: inactive

Question: How did the outcome turn out when `CC(=O)Nc1csc(-c2cnc(/C=C(\C)C[C@@H]3OC[C@H](C[C@@H]4O[C@H]4[C@@H](C)[C@H](C)O)[C@@H](O)[C@H]3O)o2)c1` was run?
Answer: inactive

Question: How did the outcome turn out when `NC(N)=NN=Cc1ccc2ccc3ccccc3c2c1` was run?
Answer: inactive

From PubChem BioAssay
